The list is not random: actives were taken first. Their share in the collection is about 4.1%.
ABHD5-PLIN5 inh: inhibitors of human ABHD5-perilipin-5 interaction. Q00G26+Q8WTS1. Split G. princeps luciferase complementation, luminescence, 4 h. inhibition, % at 4 µM. 360,000 compounds, 0.78% hits;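 active = inhibition above the mean inhibition across every tested compound plus 3 SD, cut at about 22% in these data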;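 also: 0% = DMSO only wells and the 100% control is not disclosed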
MBD2 inh: blocks human MBD2 binding to methylated DNA. Q9UBB5. TR-FRET, MBD2 binding to methylated oligonucleotide. inhibition, % at 4.4 µM. 370,000 compounds, 0.31% hits. AID 686964; in the data active = inhibition above about 13%
rCAG RNA binder: binds r(CAG) RNA repeats. r(CAG) RNA repeat, TO-PRO-1 dye displacement fluorescence. inhibition, % at 3 µM. 370,000 compounds, 1.3% hits. AID 651821;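 active = inhibition above the plate cutoff, the mean of all test compounds on that plate plus 3 SD, cut at about 35% in these data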;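 also: 0% = DMSO alone and 100% = 100 µM mitoxantrone as full dye displacement; higher means more dye released from RNA so lower well fluorescence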
PRMT1 inh: inhibitors of human PRMT1; 370,000 compounds, 1.3% hits; recombinant PRMT1, activity-based probe fluorescence polarization; Q99873; inhibition, % at 2.79 µM; AID 652257;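 active = inhibition above about 21% made by adding two undisclosed values, limit read from the data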
LEDGF integ inh: blocks HIV-1 LEDGF/p75-dependent DNA integration; TR-FRET IN-LEDGF/p75 DNA integration, Eu/Cy5; inhibition, % at 3.7 µM; 370,000 compounds, 0.64% hits; AID 743269;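 active = inhibition above the screen-wide mean plus 3 SD, cut at about 13% in these data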;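 also: signal is the Cy5 over europium emission ratio at 671 and 618 nm; 0% = plate median of compound wells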
UHRF1 binding: blocks human UHRF1 binding to methylated DNA | UHRF1 binding to methylated oligo, TR-FRET | inhibition, % at 4.4 µM | 370,000 compounds, 0.75% hits; in the data active = inhibition above about 21%;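 also: UHRF1 SRA domain binding a hemimethylated CpG hairpin DNA probe; 0% = median of test compound wells and 100% = reference inhibitor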
Target sequence (Q96T88 whole entry, looked up, the tested form may be a part): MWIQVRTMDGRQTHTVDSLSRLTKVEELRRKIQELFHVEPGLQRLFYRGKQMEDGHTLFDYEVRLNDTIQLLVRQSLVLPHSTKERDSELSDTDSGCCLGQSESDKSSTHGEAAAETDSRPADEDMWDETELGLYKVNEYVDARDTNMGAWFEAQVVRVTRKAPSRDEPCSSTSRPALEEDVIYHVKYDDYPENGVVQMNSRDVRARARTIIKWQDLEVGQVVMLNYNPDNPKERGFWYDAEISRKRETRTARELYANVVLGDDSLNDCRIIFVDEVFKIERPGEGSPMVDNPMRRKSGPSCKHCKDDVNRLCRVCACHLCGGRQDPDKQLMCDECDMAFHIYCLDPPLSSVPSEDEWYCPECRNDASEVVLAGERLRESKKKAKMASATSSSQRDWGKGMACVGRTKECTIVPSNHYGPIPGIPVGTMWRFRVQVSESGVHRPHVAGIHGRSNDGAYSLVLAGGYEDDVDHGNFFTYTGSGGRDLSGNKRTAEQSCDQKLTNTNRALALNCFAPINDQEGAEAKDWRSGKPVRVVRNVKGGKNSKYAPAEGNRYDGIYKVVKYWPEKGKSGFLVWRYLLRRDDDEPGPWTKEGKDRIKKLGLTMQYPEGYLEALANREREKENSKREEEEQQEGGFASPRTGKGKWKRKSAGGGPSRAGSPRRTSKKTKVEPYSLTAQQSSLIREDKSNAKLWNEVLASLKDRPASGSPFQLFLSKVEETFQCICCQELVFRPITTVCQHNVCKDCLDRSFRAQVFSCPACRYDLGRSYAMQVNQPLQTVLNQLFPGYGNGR
rCAG binder conf: r(CAG) RNA repeat binding, confirmation | shares compounds with rCAG RNA binder | TO-PRO-1 dye displacement fluorescence | inhibition, % at 3 µM | 4,300 compounds, 70% hits | AID 652065;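 active = inhibition above a per-plate cutoff, the mean inhibition of sample wells plus 3 SD, cut at about 35% in these data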;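 also: loss of TO-PRO-1 fluorescence as compound displaces dye from 1x1 AA loop RNA; 0% = DMSO only wells and 100% = 100 µM mitoxantrone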
DNA CAG counter: DNA CAG dye complex inhibition counter-screen; shares compounds with rCAG RNA binder; d(CAG) DNA oligo TO-PRO-1 dye displacement, fluorescence; inhibition, % at 3 µM; 4,300 compounds, 94% hits; AID 652068;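 active = inhibition above its plate's cutoff, the mean test-well inhibition plus 3 SD, cut at about 4.8% in these data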;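 also: 0% = DNA dye mix with DMSO and 100% = 100 µM mitoxantrone; hits displace the dye from DNA and so lower well fluorescence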
The depositor's hits bear a star; x = not tested or not shown.

SMILES	ABHD5-PLIN5 inh	MBD2 inh	rCAG RNA binder	PRMT1 inh	LEDGF integ inh	UHRF1 binding	rCAG binder conf	DNA CAG counter
COc1ccc(Nc2ccccc2C(=O)O)cc1	5	3	-2	3	-5	1	x	x
CC1=NN(c2ccc(Cl)c(C(=O)O)c2)C(=O)/C1=C\c1ccc(-c2ccc(C(=O)O)cc2)o1	-7	-3	8	4	-1	3	x	x
O=C(O)COc1ccccc1/C=N/NC(=O)c1cccc(S(=O)(=O)Nc2cccc(Cl)c2)c1	-6	-3	48*	-3	-3	-2	30	8.7*
c1ccc(CSC2=NCCCN2)cc1	1	1	0	1	-1	-1	x	x
Oc1c(N=Nc2nn[nH]n2)ccc2ccccc12	-46	-12	47*	35*	14*	1	61*	30*
O=C(/C=C/c1ccco1)NC(=S)Nc1cccc(-c2nc3ccccc3o2)c1	12	2	35*	10	1	-2	22	13*
OC(c1ccccc1)(c1ccccc1)C1CCN(CCCOc2cccc(Cl)c2)CC1	x	11	1	4	-3	3	x	x
COc1cccc(CNC(=O)[C@H]2CCCN2C(=O)[C@H]2CCCN2C(=O)c2ccc(C)c(C)c2)c1	x	-1	0	3	2	1	x	x
CCOC(=O)[C@@]12CN(C(=O)OC(C)(C)C)CC=C1N(Cc1ccc(OC)cc1)C(=O)[C@H]2CC(=O)NCc1cccc(C(F)(F)F)c1	x	2	5	2	4	-1	x	x
CCCN1C(=O)c2n[nH]c(C)c2C1c1ccc2c(c1)OCO2 (configuration not stated)	x	-7	0	1	0	0	x	x
CCCc1cc(=O)[nH]c(SCC(=O)Nc2nc3ccc(OCC)cc3s2)n1	-5	-1	49*	3	-5	-1	40*	12*
COC(=O)c1ccc(CN(c2ccc(C(=O)O)c(O)c2)S(=O)(=O)c2ccc(Cl)c([N+](=O)[O-])c2)cc1	-11	-1	43*	0	-2	1	52*	18*
Cc1ccc(C(=O)O)cc1-c1ccc(/C=C2\SC(=O)N(CC(=O)Nc3ccccc3)C2=O)o1	-2	6	42*	9	3	22*	89*	66*
COc1cc(C2C(C#N)=C(N)Oc3c2ccc2ccccc32)ccc1OCC(=O)Nc1ccc(C)cc1 (configuration not stated)	3	3	38*	4	6	1	17	13*
CSc1nsc2nc(=O)c(/C=C3\C(C)=Nc4ccc(C)cc43)c(N)n12	-6	3	66*	5	-3	-3	46*	12*
c1ccc(-c2nn3c(C4CCCCC4)nnc3s2)nc1	8	1	-1	-1	3	1	x	x
Cc1ccc(Sc2ccc(S(=O)(=O)Nc3ccc(CC(=O)O)cc3)cc2)cc1C	-18	-3	52*	1	5	2	44*	14*
CC(C)c1ccc(/C=N/Nc2ccc(C(=O)O)cc2)cc1	-1	-1	18	12	8	-1	x	x
CCCn1nc(NS(=O)(=O)c2cccc3nonc23)c2cc3cccc(C)c3nc21	-14	6	85*	1	-2	-2	78*	41*
O=[N+]([O-])c1cccc(N/N=C/c2cc([N+](=O)[O-])ccc2O)c1	16	-4	36*	0	10	-1	27	10*
Cc1cc(C)nc(OC(C(=O)O)C(OCCc2ccccc2)(c2ccc(F)cc2)c2ccc(F)cc2)n1 (configuration not stated)	-8	3	36*	4	-4	2	49*	11*
CCOc1ccc(-n2c(SCC(=O)Nc3ccc(OCc4ccccc4)cc3)nnc2-c2ccc(Cl)cc2)cc1	x	-7	7	1	0	-1	x	x
Cc1nnc(SCC(=O)NCc2ccco2)[nH]c1=O	6	1	6	4	0	0	x	x
COc1cc2c(c(OC)c1OC)CC(c1ccccc1)=C(c1ccccc1)CC2NC(=O)C(F)(F)F (configuration not stated)	x	4	3	2	2	1	x	x
O=C(O)COc1ccccc1/C=C1\SC(=O)N(Cc2ccc(F)cc2)C1=O	-1	-1	37*	2	3	1	39*	5.0*
SMILES	ABHD5-PLIN5 inh	MBD2 inh	rCAG RNA binder	PRMT1 inh	LEDGF integ inh	UHRF1 binding	rCAG binder conf	DNA CAG counter
CN1CCC(N[C@@H](Cc2c[nH]c3ccccc23)C(=O)NCCCc2ccccc2)(C(=O)NCCc2c[nH]c3ccccc23)CC1	x	-1	x	0	6	0	x	x
CC(=O)Oc1cccc(C(=O)Nc2cccc(C(=O)Nc3ccccc3C(=O)O)c2)c1	-2	1	56*	0	3	-3	37*	8.4*
O=C(CCN1C(=O)S/C(=C\c2ccccc2)C1=O)Nc1ccc(O)cc1C(=O)O	8	-2	46*	10	4	-3	33	8.4*
CC(C)C[C@@H](CCCc1ccccc1)CCC(=O)N(c1ccccc1)c1ccccc1	x	2	2	0	0	1	x	x
Cc1ccccc1C(=O)Nc1ccc2c(C#N)c3nc4ccccc4nc3n2c1	11	-11	36*	19	4	-9	26	14*
O=c1[nH]c2ccccc2c(O)c1-[n+]1ccccc1	-8	-6	-3	5	2	-4	x	x
CC(=O)c1ccc(NC(=O)CSc2ccsc2[N+](=O)[O-])cc1	5	1	35*	7	3	3	20	14*
CCCC(=O)Nc1ccc(S(=O)(=O)Nc2cc(OC)nc(OC)n2)cc1	9	-5	0	3	-2	2	x	x
O=C(O)COc1ccccc1/C=N/NC(=O)CSc1nc2ccccc2n1Cc1ccc(Cl)cc1	-3	0	60*	0	1	-3	76*	35*
O=C(CCCN1C(=O)/C(=C\c2cccs2)SC1=S)Nc1cc([N+](=O)[O-])ccc1O	0	3	5	-1	0	-2	x	x
COc1ccccc1NC(=O)C1=C(C)NC(SCC(=O)Nc2ccc(C(=O)O)cc2)=C(C#N)C1c1cccs1 (configuration not stated)	6	0	46*	-3	0	0	39*	12*

Bioassay records from PubChem.
